90 compounds from PubChem BioAssay AID463173 (ICCB-Longwood Screening Facility, Harvard Medical School, 2010) can be followed below.

The campaign covered roughly 52,000 compounds. About 1,700 (3.3%) were called active. Rule as the data show it: active = survival mostly below about 52% (no sharp cut-off); inactive = mostly above about 56%. For the sample, actives were picked, then their nearest neighbours and some compounds at random.

This experiment relates to Wild type. Kind of experiment: growth inhibition of S. aureus wild type versus tarO mutant, primary screen, teichoic acid synthesis inhibitors, RN4220, OD600 (AID 463173). The following applies: S. aureus RN4220 wild type/DeltatarO growth, OD600, 18 h, active compounds read low, screened at 18.75 µg/mL (by protocol).
For `Cc1ccc(-c2nn(-c3ccccc3)c3c2cnc2ccccc23)cc1C`, the survival is 68% (inactive).
In the case of `COc1ccc(C)cc1-n1c(-c2ccc(Cl)cc2)cc2c1CC(C)(C)CC2=O` it was 94% (inactive); in that of `CCOC(=O)Cn1c(=O)n(-c2ccccc2OC)c2nc(-c3ccc(C(C)C)cc3)nc(C(N)=O)c21`, 82% (inactive).
In the case of `Cc1ccc(NC(=O)CSc2nc3ccccc3n2CC(=O)N(C)C2CCCCC2)cc1C` it was 78% (inactive); in that of `O=C(Nc1ccccc1Cl)c1ccc(F)c(S(=O)(=O)NCc2ccc(Cl)c(Cl)c2)c1`, 69% (inactive); in that of `COc1ccc(S(=O)(=O)n2nc(C)c(S(=O)(=O)N3CCCCCC3)c2C)cc1OC`, 1% (active).
In the case of `Cc1ccccc1Nc1sc(C(=O)c2ccc(F)cc2)c(N)c1C(=O)NCCc1ccccc1` it was 55% (inactive); in that of `CCN(CC)C(=O)c1sc(NC(C)=O)c(C(=O)OC)c1C`, 108% (inactive); in that of `Cc1ccc(NC(=O)N2CC3CCCN3c3ccccc32)cc1C` (stereo not given), -2% (active).
Regarding `COc1ccc(NC(=O)CSc2ncc3c(n2)-c2cc(Cl)ccc2N(Cc2ccccc2F)S3(=O)=O)cc1`, the survival was 65% (inactive).
Turning to `CNC(=O)c1ccc2c(c1)N=C(C)c1cc(C)ccc1S2`, the survival is 80% (inactive).
For `COc1cccc(NC(=O)c2cc3c(=O)n(Cc4cccnc4)ccc3nc2C)c1`, the survival is 78% (inactive).
In the case of `CCc1ccc(-n2cnc3cc(C(=O)NCc4ccc(C)cc4)ccc32)cc1` it was 65% (inactive); in that of `CCc1ccc(-c2cc(C)no2)cc1S(=O)(=O)Nc1ccc(C)cn1`, 14% (active).
The value for `CCCn1c2ccccc2c2cnn(CC(=O)NCCc3ccc(OCC)cc3)c(=O)c21` was -6% (active); that for `CCCOc1ccccc1Cn1c(=O)sc2ccccc21` was -5% (active).
The value for `COc1ccc2c(CNC3CCCCCC3)c(C(=O)O)n(Cc3ccccc3F)c2c1` was 89% (inactive).
In the case of `CS(=O)(=O)CC[C@@H](C(=O)NCCc1ccccc1)N1Cc2ccccc2C1=O`, the survival is 90% (inactive).
In the case of `CCOc1ccccc1C(=O)N1CCc2cc(OC)c(OC)cc2C1COc1ccc2c(C)cc(=O)oc2c1` (stereo not given) it was 76% (inactive); in that of `Nc1c(C(=O)c2ccc(F)cc2)sc(Nc2ccccc2F)c1S(=O)(=O)c1ccc(Br)cc1`, 74% (inactive); in that of `CC(=O)C1=C(c2ccc(C)cc2)N(C(C)=O)n2c(nnc2-c2ccccc2)S1`, 134% (inactive).
For `CCOc1ccc(CNC(=O)c2[nH]c3ccccc3c2Sc2ccc(C)cc2)cc1`, the survival was 120% (inactive).
For `CC(=O)N1c2ccccc2N(C)C(=O)C1(C)C`, the survival is 105% (inactive).
For the compound `COc1ccc(-n2ncc3c(NC(C)(C)CO)ncnc32)cc1`, the survival is 59% (inactive).
The value for `CCCn1cc(S(=O)(=O)c2ccc(CC)cc2)c(=O)c2cc(F)c(N(CC)CC)cc21` was 68% (inactive); that for `COC(=O)c1ccc(Cn2nnc3sc4c(c3c2=O)CCCC4)cc1` was 77% (inactive).
As to `COc1ccc(N2CCN(C(=O)CNS(=O)(=O)c3ccc(Br)s3)CC2)cc1`, the survival was 61% (inactive).
Regarding `CCCn1c2ccccc2c2cnn(CC(=O)N3CCN(c4ccccc4F)CC3)c(=O)c21`, the survival is -6% (active).
In the case of `COC(=O)c1sc2cccc(F)c2c1S(=O)(=O)N1CCN(c2cccc(C)c2)C(C)C1` (stereo not given) it was 87% (inactive); in that of `CC(C)=NNC(=O)c1nnn(-c2nonc2N)c1CN1CCOCC1`, 108% (inactive); in that of `CCn1ccc2c(OCC(=O)Nc3ccccc3C)cccc2c1=O`, 0% (active).
The value for `CCN1CCN(c2cc(C)c3cc(NC(=O)c4cc(OC)c(OC)c(OC)c4)ccc3n2)CC1` was 73% (inactive); that for `O=C(O)CCSc1nnnn1-c1ccccc1` was 114% (inactive); that for `COC(=O)c1ccc([C@@H]2Nc3c(cccc3C(F)(F)F)[C@@H]3C=CC[C@@H]32)cc1` was 3% (active).
In the case of `CCCCS(=O)(=O)c1oc(-c2cccs2)nc1S(=O)(=O)c1ccccc1`, the survival was 0% (active).
As for `COc1ccccc1CNC(=O)C1CCCN(S(=O)(=O)c2ccc3c(c2)oc(=O)n3C)C1` (stereo not given), the survival was 92% (inactive).
As for `Cc1ccc(C)c(N2CCN(C(=O)c3cc(S(=O)(=O)N4CCCCCC4)cn3C)CC2)c1`, the survival is 77% (inactive).
Consider `Cc1cc(C(=O)NCc2ccccc2C)c2c(C)nn(-c3cccc(F)c3)c2n1`, for which the survival was 76% (inactive).
The value for `CN(C)c1ccc(C2CC(c3c(O)n(C4CCCCC4)c(=O)[nH]c3=O)=Nc3ccccc3S2)cc1` (stereo not given) was 85% (inactive); that for `O=C(CSc1nc2ccccc2n1Cc1ccccc1F)NCc1ccccc1` was 99% (inactive); that for `COc1ccc(C)cc1NC(=O)N(C(C)C)C1CCN(C(C)=O)CC1` was 85% (inactive).
With `COc1ccc(-c2cc(C(F)(F)F)nc(SCC(=O)N(C)Cc3ccccc3)n2)cc1OC`, the survival was 45% (inactive).
Turning to `COc1ccccc1-c1nc(SCC(=O)c2ccc(Cl)cc2)n[nH]1`, the survival is 131% (inactive).
The value for `COc1ccc(-c2nc3scc(CCNS(=O)(=O)c4ccccc4F)n3n2)cc1` was 57% (inactive); that for `COc1ccc(-c2[nH]c(-c3ccc(O)cc3)nc2-c2ccccc2)cc1` was 0% (active).
For `CCS(=O)(=O)Nc1ccc(-c2cn3c(C)csc3n2)cc1`, the survival was 78% (inactive).
In the case of `CC(C)c1ccccc1NC(=O)CC(C)(C)C` it was 121% (inactive); in that of `Cc1cc(C)cc(NC(=O)c2ccc3c(c2)nnn3C2CCCC2)c1`, 121% (inactive); in that of `Cc1ccc(/C=N/NC(=O)C2=NNC(=O)C2C)o1` (stereo not given), 107% (inactive).
`Cc1ccc(C)c(NC(=O)CCNS(=O)(=O)c2ccc3c(c2)CCCC(=O)N3)c1`: the survival is -6% (active).
For the compound `O=C(Nc1c(Cl)cccc1Cl)c1cc(-c2ccc3c(c2)OCO3)on1`, the survival was 82% (inactive).
Take `CC(C)CCNc1ncnc2c1nnn2Cc1ccccc1`: the survival was 111% (inactive).
The value for `O=C(NCc1ccc(F)cc1)C(=O)NCC(c1ccc2c(c1)OCO2)N1CCOCC1` (stereo not given) was 88% (inactive); that for `Cc1ncc(CO)c2c1Oc1nc(-c3ccc(Cl)cc3)nc(SCC(=O)N3CCCCC3)c1C2` was 79% (inactive).
The value for `COc1ccc(S(=O)(=O)N(CC(=O)Nc2ccccc2Br)Cc2ccccc2)cc1` was 77% (inactive); that for `COC(=O)c1c(NC(=O)CS(=O)(=O)c2ccc(C)cc2)sc2c1CCCCC2` was 67% (inactive).
With `O=C(CC1(O)C(=O)N(Cc2ccccc2)c2ccc(Br)cc21)c1ccccc1` (stereo not given), the survival was 30% (inactive).
In the case of `CCCN1CCN(CCCNC(=O)c2ccc3c(c2)sc2nc(-c4ccc(C)cc4)cn23)CC1` it was 20% (inactive); in that of `COc1cccc(OCC(=O)NC2CC(=O)N(c3cccc(OC)c3)C2)c1` (stereo not given), 124% (inactive); in that of `O=C(Nc1ccccc1C(F)(F)F)C1CCN(c2nnc(-n3cccc3)s2)CC1`, 113% (inactive).
In the case of `Cc1cccc(OC(=O)c2snnc2C)c1C` it was 80% (inactive); in that of `CC(=O)c1cccc(NC(=O)C2CCN(S(=O)(=O)c3ccc4c(c3)oc(=O)n4C)CC2)c1`, 90% (inactive).
In the case of `COc1cccc(-c2ncnn2-c2sc3c(c2C#N)CCCCC3)c1OC` it was 72% (inactive).
Take `CCC(=O)NCC1(c2ccccc2)CCCC1`: the survival was 102% (inactive).
`Cc1cc(C)cc(NC(=O)NCC2CCN(Cc3cc(C)ccc3C)CC2)c1`: the survival is 83% (inactive).
In the case of `Cc1ccc(C)c(C(=O)CSc2nc(-c3ccccc3)nc3c2CCCC3)c1` it was 6% (active); in that of `Cn1c(=O)c2c(-c3ccccc3)n3c(c2n(C)c1=O)C(c1ccco1)Nc1ccccc1-3` (stereo not given), 85% (inactive).
In the case of `Cc1ccc(NS(=O)(=O)c2cn(C)c(C)n2)c(Br)c1`, the survival is 88% (inactive).
The value for `O=S(=O)(c1cccc(Cl)c1)c1nnn2c1nc(NC1CCCC1)c1sccc12` was 95% (inactive); that for `COc1ccc(Cl)cc1NC(=O)Cn1nc(C(F)(F)F)c2c1CCC2` was 84% (inactive).
Regarding `CC(=O)Nc1ccc(NC(=O)c2c(C)nn(-c3ccccc3)c2-n2cccc2)cc1`, the survival is 80% (inactive).
Turning to `COc1ccc(C(=O)c2sc(Nc3cc(Cl)ccc3C)nc2N)cc1OC`, the survival was 129% (inactive).
As for `Cn1nnc2c(N3CCN(c4ccccc4)CC3)ncnc21`, the survival was 88% (inactive).
As to `COc1cccc(C(=O)Nc2cccc(OCc3cc(=O)n4cccc(C)c4n3)c2)c1`, the survival is 134% (inactive).
Consider `CC1=C(c2ccc(C)c(C)c2)S(=O)(=O)N=C1N1CCC(C(=O)N2CCC(C(N)=O)CC2)CC1`, for which the survival was -4% (active).
Turning to `COc1ccccc1N(C)C(=O)Cn1c(=O)oc2cc(S(=O)(=O)N3CCCC3)ccc21`, the survival is 127% (inactive).
The value for `CCCn1c(SCC(=O)c2ccc3c(c2)OCCO3)nnc1-c1ccco1` was 100% (inactive); that for `O=C(c1ccco1)n1nc(-c2ccc(Cl)cc2)nc1NCc1ccc(F)cc1` was 70% (inactive); that for `COc1cc(Cl)c(NC(=O)CN2C(=O)c3cccnc3Sc3ccccc32)c(OC)c1` was 72% (inactive).
In the case of `CCOc1ccc(-c2c(C)nn3c(C)c(C(=O)NCc4ccc(Cl)cc4)cnc23)cc1OCC` it was 123% (inactive).
The value for `COc1ccc(N2CC(NC(=O)c3ccc(OC(C)C)cc3)CC2=O)cc1` (stereo not given) was -2% (active); that for `Cc1ccc(-c2c(C(=O)N(C)Cc3ccccc3)oc(=O)c3ccccc23)cc1` was 11% (active); that for `CCOc1cc(C(=O)OCc2cc(=O)n3c(C)csc3n2)cc(OCC)c1OCC` was -3% (active).
For `Cc1ccc(C(=O)N2CC3(C)CC2CC(C)(C)C3)cc1` (stereo not given), the survival is 110% (inactive).
In the case of `CCS(=O)(=O)N1CC(=O)N(c2ccccc2C)C(C)(C(=O)NC2CCCCC2)C1` (stereo not given), the survival is 82% (inactive).
`CCc1ccc(-c2nc(CSCC(=O)NCc3ccc(C)cc3)c(C)o2)cc1`: the survival was 0% (active).
In the case of `COC(=O)c1ccccc1NC(=O)CSc1nnc2cc(C)c3cc(C)cc(C)c3n12` it was 72% (inactive); in that of `Cc1ccccc1Nc1c(-c2ccsc2)nc2c(C)cccn12`, 0% (active); in that of `Cc1cccc(-n2c(SCC(=O)Nc3ccccc3Cl)nc3n[nH]c(C)c3c2=N)c1`, 72% (inactive).
In the case of `Cc1nc2nc(NCc3ccc(Cl)cc3)[nH]n2c(=O)c1Cc1ccccc1` it was 61% (inactive).
